Assay results: PubChem BioAssay (NCATS)
Records with an inconclusive call do not appear. Calls of active or inactive are those of the source. Unless noted, the call rests on the fitted dose curve; in most records, active means well fitted curve in either direction with a large enough effect (not every such curve was filed as active); inconclusive means small, poorly fitted or top-dose-only effect, or another doubt; inactive means flat fitted curve, though single readings scatter.

What was measured:
[1] = biological target: Lysosomal acid glucosylceramidase (Homo sapiens) (UniProt P04062); assay: Glucocerebrosidase-p2 (AID 348; in the data active means potency below about 10 µM; further: potency means the concentration at half of the fitted maximal effect); conditions: purified GBA, blue fluorogenic substrate, 40 min
Chain of Lysosomal acid glucosylceramidase (Homo sapiens) (P04062 whole entry, looked up): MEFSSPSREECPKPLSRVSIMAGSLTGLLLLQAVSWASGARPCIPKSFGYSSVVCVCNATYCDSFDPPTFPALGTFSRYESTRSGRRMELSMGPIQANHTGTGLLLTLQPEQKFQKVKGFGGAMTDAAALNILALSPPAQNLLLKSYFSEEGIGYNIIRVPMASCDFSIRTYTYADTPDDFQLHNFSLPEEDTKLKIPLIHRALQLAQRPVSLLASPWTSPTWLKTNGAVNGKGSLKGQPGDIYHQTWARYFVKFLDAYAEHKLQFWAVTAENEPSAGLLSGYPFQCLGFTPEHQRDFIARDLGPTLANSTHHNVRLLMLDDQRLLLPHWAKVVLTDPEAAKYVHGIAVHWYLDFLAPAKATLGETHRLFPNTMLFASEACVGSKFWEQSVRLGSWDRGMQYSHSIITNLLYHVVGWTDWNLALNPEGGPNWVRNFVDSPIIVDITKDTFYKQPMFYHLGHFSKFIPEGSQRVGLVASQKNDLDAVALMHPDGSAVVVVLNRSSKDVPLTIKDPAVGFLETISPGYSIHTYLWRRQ
Method in brief: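 Compounds titrated from 0.6 nM upwards against 0.2 nM enzyme in pH 5.9 citric acid/KH2PO4, taurocholate, tween-20; blue fluorogenic substrate 80 uM, 40 min room temperature, stopped and read Ex 365/Em 440 for AC50.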

[2] = AP1 Signaling Pathway (AID 357); conditions: ME-180 AP-1-bla reporter, EGF-induced, beta-lactamase ratio, 5 h; at 7.69 µM (top of the series) unless noted;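 further: ME-180 reporter cells stimulated with EGF at its EC50 level; on the % scale 0 is the no-effect control and ±100 the full control effect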
Method in brief: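 Cells are seeded overnight, exposed to compound titrations and an EC50 level of EGF for 5 hours at 37 °C, then loaded with CCF4 dye for 2.5 hours. Beta-lactamase activity under the AP-1 element is read as a blue/green ratio.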

[3] = Stat Signaling Pathway (AID 446); conditions: ME-180 SIE beta-lactamase reporter, IL-6 stimulated, 5 h; at 7.69 µM (top of the series) unless noted;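 further: ME-180 cervical cancer cells given 40 pM IL-6 alongside compound; SIE-controlled beta-lactamase reporter measured as 460/530 nm FRET emission ratio; on the % scale 0 is the no-effect control and ±100 the full control effect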
Method in brief: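 ME-180 SIE-bla cells; overnight plating; cpd + IL-6 40 pM, 5 h, 37 C; LiveBLAzer 2.5 h RT; 460/530 nm emission ratio. Normalized to 300 pM IL-6 and 125 nM JAK inhibitor controls.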

[4] = biological target: Glucocorticoid receptor (Homo sapiens) (UniProt P04150); assay: GR-GFP Redistribution (AID 450;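 active means compounds whose dose series gives a full or clear partial fitted curve of increased nuclear translocation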; further: potency means the concentration at half of the fitted maximal effect); conditions: U2OS GR-GFP nuclear translocation, laser cytometry, 2 h
Chain of Glucocorticoid receptor (Homo sapiens) (P04150 whole entry, looked up, the tested form may be a part): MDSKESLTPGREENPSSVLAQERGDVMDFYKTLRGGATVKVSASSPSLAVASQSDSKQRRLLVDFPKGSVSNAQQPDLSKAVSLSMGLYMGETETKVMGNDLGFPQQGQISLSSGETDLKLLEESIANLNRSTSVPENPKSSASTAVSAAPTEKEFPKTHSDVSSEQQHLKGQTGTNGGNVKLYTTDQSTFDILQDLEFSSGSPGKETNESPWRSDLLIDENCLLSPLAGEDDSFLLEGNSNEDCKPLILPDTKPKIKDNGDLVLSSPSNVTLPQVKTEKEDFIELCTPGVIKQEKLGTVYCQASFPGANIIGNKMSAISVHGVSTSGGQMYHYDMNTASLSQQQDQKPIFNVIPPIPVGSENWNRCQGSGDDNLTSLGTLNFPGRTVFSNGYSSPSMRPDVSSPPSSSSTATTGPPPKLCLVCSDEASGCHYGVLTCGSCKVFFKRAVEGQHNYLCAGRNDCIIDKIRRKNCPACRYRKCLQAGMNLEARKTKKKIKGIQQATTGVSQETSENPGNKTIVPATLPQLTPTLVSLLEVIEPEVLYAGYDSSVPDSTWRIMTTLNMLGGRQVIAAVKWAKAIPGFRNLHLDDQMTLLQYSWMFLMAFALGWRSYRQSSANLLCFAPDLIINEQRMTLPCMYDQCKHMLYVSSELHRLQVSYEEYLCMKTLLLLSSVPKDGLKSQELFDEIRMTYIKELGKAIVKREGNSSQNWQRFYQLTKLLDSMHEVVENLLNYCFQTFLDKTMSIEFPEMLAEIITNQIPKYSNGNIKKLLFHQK

[5] = biological target: Glucocorticoid receptor (Homo sapiens) (UniProt P04150); assay: GR-EFC Redistribution (AID 451; calls by dose curve; further: potency means the concentration at half of the fitted maximal effect); conditions: CHO-K1 GR-EFC translocation, beta-gal luminescence, 2 h
Method in brief: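 CHO-K1 cells stably expressing nuclear-localized β-gal enzyme acceptor and GR fused C-terminally to the enzyme donor fragment; ligand-driven nuclear translocation restores β-gal by complementation. Compounds titrated up to 46 uM final, 2 h at 37 °C; luminescence read.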

[6] = biological target: Mitogen-activated protein kinase 10 (Mus musculus) (UniProt Q61831); assay: JNK3 AlphaScreen Assay (AID 530); conditions: JNK3 lysate, c-Jun phosphorylation; series mostly up to 57.1 µM;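 further: kinase came from lysate of stimulated human HepG2 cells; signal reports phosphorylation of biotinylated GST-cJun 1-79 at Ser73 with 10 µM ATP; on the % scale 0 is the no-effect control and ±100 the full control effect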
Method in brief: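 JNK3 came from HepG2 lysates pre-activated with IL-1beta and TNF-alpha and phosphorylated biotinylated GST-cJun (1-79) at 10 uM ATP, pH 7.6, room temperature. Compounds were titrated. AlphaScreen signal used anti-phospho-cJun (Ser73) antibody.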

[7] = biological target: 3',5'-cyclic-AMP phosphodiesterase 4B (Homo sapiens) (UniProt Q07343); assay: qHTS Assay for Inhibitors of PDE-IV (AID 607; active means well fitted activation curve with a large enough effect in the main read-out, with a control signal flat, not every such curve was filed as active; further: % of control where 0% means no effect); conditions: HEK293 ACTOne CNG channel cells, membrane potential fluorescence; series mostly up to 22.9 µM
Chain of 3',5'-cyclic-AMP phosphodiesterase 4B (Homo sapiens) (Q07343 whole entry, looked up): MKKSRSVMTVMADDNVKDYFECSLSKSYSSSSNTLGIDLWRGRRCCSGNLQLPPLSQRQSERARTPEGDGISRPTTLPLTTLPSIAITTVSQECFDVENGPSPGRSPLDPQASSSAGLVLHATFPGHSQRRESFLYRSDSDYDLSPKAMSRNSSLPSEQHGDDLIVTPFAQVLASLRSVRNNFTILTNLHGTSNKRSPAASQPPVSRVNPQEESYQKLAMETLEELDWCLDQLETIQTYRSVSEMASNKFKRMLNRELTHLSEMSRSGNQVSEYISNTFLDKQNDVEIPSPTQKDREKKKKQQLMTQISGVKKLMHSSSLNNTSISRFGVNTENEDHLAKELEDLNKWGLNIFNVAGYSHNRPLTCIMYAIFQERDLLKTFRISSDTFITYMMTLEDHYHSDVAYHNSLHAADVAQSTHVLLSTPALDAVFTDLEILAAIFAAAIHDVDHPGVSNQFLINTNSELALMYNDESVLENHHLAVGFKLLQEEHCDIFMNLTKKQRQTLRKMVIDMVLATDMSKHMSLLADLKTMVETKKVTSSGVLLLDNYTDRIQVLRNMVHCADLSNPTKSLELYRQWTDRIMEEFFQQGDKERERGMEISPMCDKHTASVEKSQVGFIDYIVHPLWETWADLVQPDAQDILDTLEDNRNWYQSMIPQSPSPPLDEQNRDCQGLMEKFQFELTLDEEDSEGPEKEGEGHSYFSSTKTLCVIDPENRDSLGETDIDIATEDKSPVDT
Method in brief: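 ACTOne HEK293 cells carry a modified cAMP-gated CNG channel and express endogenous PDE4; plated 1000 cells/well, compounds up to 22.9 uM final. Membrane-potential dye fluorescence (ex 535/em 590) was read; parental cells received 10 uM forskolin + 100 uM RO 20-1724.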

CO[C@H]1[C@H](O)[C@H](O[C@@H]2[C@H](Oc3cccc4c(O)c5c(=O)oc6ccc(C)c7c(=O)oc(c34)c5c67)O[C@@H](C)[C@H](O)[C@H]2O)O[C@@H](C)[C@@H]1O
inactive: Potency [1] > 11.4 µM | activity change, negative = inhibition [2] 1.4% | activity, negative = inhibition [3] 7.37% | Potency [4] > 46 µM | Potency [5] > 9.22 µM | activity change, negative = inhibition [6] 1.22% [at 11.4 µM] | outcome [7]
